Assay outcomes as filed in PubChem BioAssay.
Tb PYK inh – blocks Trypanosoma brucei pyruvate kinase | Q57TT1 | AID 624173 | TbPYK enzyme, Kinase-Glo Plus ATP luminescence, 45 min | 0.12% of 410,000 active | Potency, µM (series often up to 76.8 µM), for inactives: top-dose activity, negative = inhibition, usual class: inhibitors; note: potency is the fitted concentration of half-maximal effect; % is set by controls: 0 for no effect and ±100 for the full control effect; nearly all actives have a fitted effect of over 50% in size
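ADP (130 uM final) triggers the TbPYK reaction after compound addition; incubation is 45 min at room temperature. Kinase-Glo Plus is then added and luminescence imaged. Normalized data are fitted to concentration-effect curves.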
FBPA Giardia inh – inhibitors of Giardia lamblia fructose-1,6-bisphosphate aldolase; A8B2U2; purified Giardia FBPA; Potency, µM (highest dose often 59.6 µM), without a hit: at the highest dose activity, negative = inhibition, actives largely listed as inhibitors; 0.71% of 290,000 active; note: potency is the fitted concentration of half-maximal effect; % is set by controls: 0 for no effect and ±100 for the full control effect; nearly all actives have a fitted effect of over 55% in size
Target sequence (A8B2U2 whole entry, looked up): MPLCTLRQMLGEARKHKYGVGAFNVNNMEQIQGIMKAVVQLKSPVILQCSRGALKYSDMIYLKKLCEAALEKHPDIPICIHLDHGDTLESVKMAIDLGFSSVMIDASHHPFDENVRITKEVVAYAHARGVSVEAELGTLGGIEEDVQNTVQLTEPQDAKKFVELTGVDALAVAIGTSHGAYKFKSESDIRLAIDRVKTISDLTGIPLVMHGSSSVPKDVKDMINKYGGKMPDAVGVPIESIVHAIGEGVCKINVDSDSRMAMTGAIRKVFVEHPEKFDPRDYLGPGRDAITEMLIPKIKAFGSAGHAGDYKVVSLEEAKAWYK
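Giardia FBPA (40 nM reagent) was preincubated 10 min at RT with compound (up to 57.5 uM final), then substrate plus GAPDH/TPI/NAD/arsenate coupling system with diaphorase/resazurin was added; resorufin fluorescence (525/598 nm) was read after 20 min.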
LmPK inh – inhibitors of Leishmania mexicana pyruvate kinase | Potency, µM (top dose mostly 57.5 µM), for inactives: at the highest dose activity change, negative = inhibition, actives largely listed as inhibitors | purified LmPK, Kinase-Glo ATP luminescence, 1 h | 0.37% of 290,000 active | AID 1721 | Q27686; note: potency is the fitted concentration of half-maximal effect; % is set by controls: 0 for no effect and ±100 for the full control effect
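Screened at intermediate enzyme activity to detect both inhibitors and activators: LmPK at 0.1 nM, with a 0.5 nM enzyme column as activation reference. PEP 0.5 mM, ADP 0.1 mM; ATP detected by luminescence after 1 h.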
Cycloheximide cs – counter-screen hit for Shiga toxin inhibitors, cycloheximide; cell reporter, cycloheximide protein synthesis inhibition counterscreen; max response, %; 12% of 300,000 active; AID 2314; in the data active = max response mostly above about 13%, no sharp cut-off; inactive = mostly below about 14%; note: read at 38.3 µM for the half of the compounds with a filed dose; 0% is about no effect
RE007 growth inh – less growth of the S. pombe RE007 Vpr strain; S. pombe RE007 Vpr strain, BacTiter-Glo ATP luminescence, 24 h; Potency, µM (titrated, usually from 92.2 µM), for the others: at the highest dose activity change, negative = less growth, usual class: inhibitors; 0.21% of 360,000 active; active = well fitted falling curve with a large enough effect; inconclusive = small, poorly fitted or top-dose-only effect; inactive = no such curve, though single readings can be large or run the other way; note: potency is the fitted concentration of half-maximal effect; % is set by controls: 0 for no effect and ±100 for the full control effect; nearly all actives have a fitted effect of over 50% in size
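Fission yeast RE007 carrying one integrated HIV-1 vpr copy, seeded at OD 0.01 in PMG+AL medium with 23 nL pinned compound. Grown 24 h at 30 degrees; viability read by BacTiter-Glo luminescence after 5 min.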
Shiga toxin inh – Shiga toxin inhibition | Vero cells, Shiga toxin protein synthesis inhibition reporter | inhibition, % at 38.7 µM | 9.2% of 290,000 active; in the data active = inhibition mostly above about 28%, no sharp cut-off; inactive = mostly below about 43%; note: 0% is about no effect
Starred values were filed as active, the others as inactive; [ ] = remark or other dose. Many of the other results were omitted from the sample, so hits are more common in it than they were. Unless noted, calls come from the whole dose curve; as a rule, active = well fitted curve in the direction sought with a large enough effect; inconclusive = small, poorly fitted or top-dose-only effect, or another doubt; inactive = no such curve, though single readings can be large; an effect the other way counts as inactive or inconclusive.

For COc1cc(O)oc1C=Nc1ccc(C(F)(F)F)cc1 the results were Tb PYK inh -2.4%, FBPA Giardia inh -8.0%, LmPK inh -16.3%, Cycloheximide cs 42.0*, RE007 growth inh 4.4% and Shiga toxin inh 33.9*.
Screening COc1ccc(C(C(=O)NC2CCCC2)N(Cc2cccnc2)C(=O)Cc2cccs2)c(OC)c1 (centres undefined) returned Tb PYK inh -2.8%, FBPA Giardia inh 9.4%, LmPK inh -2.3%, Cycloheximide cs -4.7, RE007 growth inh -7.5% and Shiga toxin inh -6.4.
`COc1ccc(NC(=S)/N=C(\N)Nc2nc(C)c3ccccc3n2)cc1` gave Tb PYK inh -10.1%, FBPA Giardia inh -8.4%, LmPK inh 2.9%, Cycloheximide cs 14.4*, RE007 growth inh 12.1% and Shiga toxin inh 20.5.
CC(=O)Nc1cccc(-c2csc(Nc3cc(C)ccn3)n2)c1 was read as Tb PYK inh 2.8%, FBPA Giardia inh -11.3%, LmPK inh 3.8%, Cycloheximide cs 41.4*, RE007 growth inh -4.9% and Shiga toxin inh 126.6*.
C/C(CC(=O)Nc1ccc2c(c1)OCCO2)=N\NC(=O)c1ccccc1F was read as Tb PYK inh -6.6%, FBPA Giardia inh 6.5%, LmPK inh -0.7%, Cycloheximide cs 29.5*, RE007 growth inh 1.7% and Shiga toxin inh 78.9*.
For Cc1ccc(NC(=O)C2CCCN(C(=O)c3ccc(Cl)cc3)C2)cc1 (centres undefined) the results were Tb PYK inh -3.1%, FBPA Giardia inh 6.3%, LmPK inh 3.0%, Cycloheximide cs 47.7, RE007 growth inh 9.4% and Shiga toxin inh 69.7*.
For COc1ccccc1/C=N/Nc1nncc2ccccc12 the results were Tb PYK inh -8.3%, FBPA Giardia inh -9.7%, LmPK inh -5.8%, Cycloheximide cs 45.6*, RE007 growth inh -7.5% and Shiga toxin inh active.
Screening CC(C)c1ccc(NC(=O)Nc2nnc([C@@H]3C[C@H](O)[C@@H](CO)O3)s2)cc1 returned Tb PYK inh -2.6% and RE007 growth inh -5.4%[18.4 µM].
Screening O=C(Nc1ccc(N2CCCC2)c(Cl)c1)c1cccc(-c2cc3ccccc3oc2=O)c1 returned Tb PYK inh -9.0%, FBPA Giardia inh 0.4%, LmPK inh 1.6%, Cycloheximide cs 0.6, RE007 growth inh -11.1% and Shiga toxin inh -11.4.
For Oc1c(Cl)cc(Cl)cc1CNc1nc2ccccc2[nH]1 the results were Tb PYK inh 0.8%, FBPA Giardia inh -1.7%, LmPK inh 9.1%, Cycloheximide cs -4.1 and RE007 growth inh -2.3%.
Screening CCc1ccc(NC(=O)N(C2CCCCC2)C(C)c2cccnc2)cc1 (centres undefined) returned Tb PYK inh 5.5%, FBPA Giardia inh -0.4%, LmPK inh -2.4%, Cycloheximide cs 33.4*, RE007 growth inh -16.3% and Shiga toxin inh 80.0.
`CCOC(=O)C1(Cc2cccc(Cl)c2)CCCN(C(=O)c2cc(C)n(C)n2)C1` (centres undefined) gave Tb PYK inh -3.6%, LmPK inh -3.4%, Cycloheximide cs -1.2, RE007 growth inh 6.9% and Shiga toxin inh -18.3.
For Cc1ccccc1NC(=S)NCCc1ccccc1 the results were Tb PYK inh -10.7%, FBPA Giardia inh -1.6%, LmPK inh 2.8%, Cycloheximide cs 14.7* and Shiga toxin inh 16.4.
Screening O=C(N/N=C/c1cc(Br)ccc1O)c1cccc(N2CCCC2=O)c1 returned Tb PYK inh -7.0%, FBPA Giardia inh inconclusive, LmPK inh -0.5%, Cycloheximide cs 0.5, RE007 growth inh 1.6% and Shiga toxin inh 25.7.
Cn1c(NC(=O)c2cc(-c3ccc4c(c3)OCO4)nc3ccccc23)cc(=O)n(C)c1=O was read as Tb PYK inh -4.8%, FBPA Giardia inh -4.7%, LmPK inh -10.9%, Cycloheximide cs 43.2*, RE007 growth inh -18.5% and Shiga toxin inh 31.3.
For COc1ccc2c(c1)CC/C2=N\OC(=O)c1ccccc1OC the results were Tb PYK inh -12.5%, FBPA Giardia inh -13.7%, LmPK inh -26.2%, Cycloheximide cs 37.8*, RE007 growth inh -20.9% and Shiga toxin inh 90.4*.
For C/C(=N\NC(=O)c1cccs1)c1cccnc1 the results were Tb PYK inh -8.6%, FBPA Giardia inh -1.0%, LmPK inh 6.1%[11.5 µM], Cycloheximide cs 17.2, RE007 growth inh -6.6% and Shiga toxin inh 72.0.
O=C(COc1ccc2ccccc2c1Br)Nc1ncn[nH]1 was read as Tb PYK inh -3.7%, FBPA Giardia inh 1.1%, LmPK inh -0.6%, Cycloheximide cs 31.9*, RE007 growth inh -4.0% and Shiga toxin inh 76.0*.
COc1ccc(Cl)cc1C(=O)NNC(=O)c1ccc(F)c(S(=O)(=O)N2CCOCC2)c1 was read as Tb PYK inh -5.2% and RE007 growth inh -5.4%.
